This is an account of results in PubChem BioAssay (NCI).

SMILES strings stand for the structures. Compounds without any hit were thinned out: in the full panel of roughly 83,000, 20% have a hit.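 Each cell line was grown in a 96-well plate and treated with one concentration of compound for 48 hours. Values below 10 were considered active.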 A number with no mark means an inactive call. Calls of active or inactive are those of the source.

In this test the test system is MDA-MB-468 breast. Briefly: NCI-60 one-dose screen, 48 h (100 = growth as untreated, 0 = no growth, -100 = all killed). To be noted: 10 µM unless noted.
For the molecule `C=C(C)[C@@H]1CC[C@]2(COCCC#N)CC[C@]3(C)[C@H](CC[C@@H]4[C@@]5(C)Cc6c([nH]c7ccccc67)C(C)(C)[C@@H]5CC[C@]43C)[C@@H]12`, the growth is 115%.

On to `C#C[C@@]1(O)[C@@H](CO)O[C@@H](n2cc(Br)c3c(Cl)ccnc32)[C@@H]1O`, for which the growth is 14%.

Take `COc1ccc(-c2cc(-c3cccnc3)nc3sc4c(=O)n(-c5ccc(C)cc5)nnc4c23)cc1OC`: the growth was 88%.

Regarding `COc1ccc(-c2nnc(SCC(=O)Nc3ccc(C(=O)/C=C/c4ccc(Cl)cc4)cc3)o2)cc1OC`, the growth was 99.4%.

`O=C1Nc2ccc(Cl)cc2/C1=C\c1c(-c2ccc(F)cc2)nc2ccccn12`: the growth is -13.6% (active).

Turning to `CSCCCNC(=O)c1ccc2c(c1)/C(=C/c1[nH]c(C)cc1C)C(=O)N2`, the growth was 42.7%.

`CCOC(=O)Cn1c(O)c(N=Nc2ccc(S(N)(=O)=O)cc2)c2cc(Br)ccc21`: the growth is 96.4%.

For `c1ccc2c(NCCCN3CCN(CCCNc4c5ccccc5nc5ccccc45)CC3)c3ccccc3nc2c1`, the growth was -73.2% [100 µM] (active).

Turning to `COc1cc(NC(N)=NCCC(C)(C)c2ccc(C(F)(F)F)cc2)ncc1C#N`, the growth was -39.1% (active).

On to `C[C@@H]1[C@H]2[C@H](C=C3[C@@H]4CC[C@H]5Cc6nc7c(nc6C[C@]5(C)[C@H]4C[C@@H](O)[C@@]32C)C[C@@H]2CC[C@H]3C4=C[C@@H]5O[C@@]6(CC[C@](C)(CO)O6)[C@@H](C)[C@@]5(O)[C@@]4(C)[C@H](O)C[C@@H]3[C@@]2(C)C7)O[C@]12CCC(C)(C)O2`, for which the growth is 11.8%.

As to `COc1ccc(Nc2[nH]n(C3=Nc4ccccc4Sc4ccccc43)c(=O)c2C#N)cc1`, the growth is -3.96% (active).

Take `COc1ccc(Cl)cc1NC(=O)c1cc2c(n1C)-c1nc(NC(=O)C(C)(C)C)sc1CC2`: the growth is 96.7%.

With `COc1cccc(-c2nc(-c3ccc(NC(=O)OC(C)C)cc3)[nH]c2-c2ccnc(Br)c2)c1`, the growth is 18.2%.

On to `COc1cc([C@@H](CCO)C[C@H](C)c2ccc3ccccc3c2)cc(OC)c1OC`, for which the growth is 17.2%.

Take `O=[N+]([O-])c1ccc(-c2cc3c(Nc4ccc(OCc5cccc(Cl)c5)c(Cl)c4)ncnc3s2)cc1`: the growth is 56.2%.

As to `O=C(CSc1nnc(-c2cc(-c3ccccc3)nc3ccccc23)o1)c1ccc(Br)cc1`, the growth is 103%.

As to `CCOC(=O)c1c(Nc2ccccc2)nn2c(-c3ccc(Br)cc3)ccnc12`, the growth was 67.5%.

For `O=C(/C(=N/O)c1ccccc1)c1ccccc1`, the growth is 93.1%.

Take `CC(C)(C)OC(=O)NCc1cccc(N=C=S)c1`: the growth is 39.4%.

In the case of `CCCCN(CCCC)CCC(=O)c1ccc(OC)c2ccccc12`, the growth was -18.7% (active).

With `COC(=O)c1cnc2c(c1)Oc1ccccc1-c1ccnn1-2`, the growth is 101%.

As for `C#CCNC(=O)[C@]1(C)CCC[C@@]2(C)[C@H]1CC=C1C=C(C(C)C)CC[C@@H]12`, the growth is 101%.

Take `CC1(C)CC[C@]2(C(=O)Nc3ccccn3)CC[C@]3(C)C(=CC[C@@H]4[C@@]5(C)C/C(=C/c6ccncc6)C(=O)C(C)(C)[C@@H]5CC[C@]43C)[C@@H]2C1`: the growth was 19.2%.

`CN(C)CCOc1ccc(-c2nc3ccc(-c4nc5ccc(N6CCN(C)CC6)cc5[nH]4)cc3[nH]2)cc1`: the growth is 40.2%.

Consider `ClCc1cccc2c(CCl)cccc12`, for which the growth is -18.3% (active).

Consider `COc1cc(Nc2ncc(F)c(Nc3ccc4c(n3)N(COP(=O)(O)O)C(=O)C(C)(C)O4)n2)cc(OC)c1OC`, for which the growth is 6.8% (active).

For `N=C(N)N=Nc1ccc(NN=C(N)N)c2ccccc12`, the growth was -27.2% (active).

As for `Cc1ccc(C2CC(c3ccc(Nc4nc(NCCO)nc(NCCO)n4)cc3)=NN2c2ccc(Cl)cc2)cc1` (stereo not given), the growth was 73.2%.

In the case of `CCCOS(=O)(=O)c1ccccc1`, the growth is 108%.

On to `Oc1ccc(Cl)cc1CNc1nc2ccccc2[nH]1`, for which the growth is 102%.

On to `N#Cc1cnc2ccc(-c3cnc(N)nc3)cc2c1N1CCc2cc(F)c(Cl)cc21`, for which the growth is -38.1% (active).

On to `CCN(CC)CCn1c(=O)c2cc(OC)c(OC)cc2c2ccc3cc4c(cc3c21)OCO4`, for which the growth is -13.5% (active).

As to `N#CC(=Nc1cccc(F)c1)C1=C(O)c2ccccc2C1=O`, the growth was 75.2%.

As for `COc1cc(/C=C2\CN(S(=O)(=O)c3ccc(C)cc3)C/C(=C\c3cc(CN4CCCCC4)c(O)c(OC)c3)C2=O)cc(CN2CCCCC2)c1O`, the growth is -63.3% (active).

Take `Clc1nc(-c2ccccn2)nc2sc3c(c12)CCCCCC3`: the growth is -84.3% (active).

For `Clc1ccc2[nH]c3c(NCCCN4CCOCC4)ncnc3c2c1`, the growth was 33.7%.

Turning to `CC(=O)Nc1c(Cl)cc(Cl)c2c1Cc1cc([N+](=O)[O-])ccc1-2`, the growth was 94.9%.

Turning to `CC(=O)Nc1ccc(O)c(C)c1`, the growth was 111%.

Turning to `O=C(Nc1cc(Cl)cc(Cl)c1)Nc1nc2ccc([N+](=O)[O-])cc2s1`, the growth is -24.1% (active).

As to `O=C(Nc1ccc2c(c1)OCO2)C(=O)c1c[nH]c2cc(F)ccc12`, the growth was 74.5%.
